Consider 28 compounds from PubChem BioAssay (EPA / NIEHS).

Several values for one entry are separate records, joined by “and”; a condition that tells them apart may be missing. Equal values may be shown once. Results filed as inconclusive are left out. Some compounds were tested as several samples or in several runs, with calls that do not always agree. Activity calls are given as the source filed them. The calls were made as follows, unless noted: active = hit-call score of the fitted dose curve at least 0.9, where 1 is the maximum; inactive = score below 0.9.

For test [1], the target named is Estrogen receptor (Homo sapiens) (UniProt P03372). The test can be described thus: CCTE_Deisenroth_AIME_384WELL_LUC_Active: CCTE's 384-well Estrogen Receptor Transactivation Assay with AIME metabolic competence (ERTA luciferase; metabolism positive), Deisenroth Lab (AID 2284030; active = hit-call score of the fitted dose curve at least 0.9, where 1 is the maximum). In a few lines:
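Test chemicals (10-point series, 0.002 - 200 uM) were preincubated 2 hours with alginate-immobilized phenobarbital/beta-naphthoflavone-induced male Sprague Dawley rat liver S9; conditioned medium then went onto VM7Luc4E2 breast cells for 24 hour. Luciferase gain-of-signal fitted relative to 17beta-estradiol.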

Test [2] in a line: CCTE_Deisenroth_AIME_384WELL_CTox_Active: Cytotoxicity Assessment (CTOX) in CCTE's 384-well Estrogen Receptor Transactivation Assay with AIME metabolic competence (metabolism positive), Deisenroth Lab (AID 2284037; active = hit-call score of the fitted dose curve at least 0.9, where 1 is the maximum;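 also: chemicals first conditioned 2 h by alginate-bound induced rat liver S9 before cells; activity means signal loss indicating cell death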). The procedure, abridged: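 VM7Luc4E2 breast cells received medium pre-incubated 2 h with chemical over alginate microspheres holding induced male Sprague Dawley rat liver S9; viability read 24 h later by protease-substrate fluorescence. Loss of signal, bidirectional fit, 0.002–200 uM.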

The target in test [3] is Estrogen receptor (Homo sapiens) (UniProt P03372). Put plainly: CCTE_Deisenroth_AIME_384WELL_LUC_Inactive: CCTE's 384-well Estrogen Receptor Transactivation Assay without AIME metabolic competence (ERTA luciferase; metabolism negative), Deisenroth Lab (AID 2284038; active = hit-call score of the fitted dose curve at least 0.9, where 1 is the maximum;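 also: hits raise estrogen receptor luciferase signal so potencies reflect agonists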). In a few lines: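 VM7Luc4E2 ER transactivation, luciferase bioluminescence after 24 h, using medium pre-incubated 2 h with S9-free alginate microspheres. Concentrations 0.002–200 uM; gain of signal fitted relative to 17beta-estradiol.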

Test [4] shares this target. The test can be described thus: CCTE_Deisenroth_AIME_384WELL_LUC_Shift: CCTE's 384-well Estrogen Receptor Transactivation Assay with AIME metabolic competence data shift (ERTA luciferase; difference in metabolism positive and negative), Deisenroth Lab (AID 2284041).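 Also: shift is response with S9 minus without S9 so positive means metabolism raised ER signal.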 In a few lines:
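Here, parent compounds undergo 2 h phase I metabolism by PB/BNF-induced rat S9 before 24 h transactivation in VM7Luc4E2 cells; the curve models S9-positive minus S9-negative response over a 10-point series.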

The nature of test [5]: CCTE_Shafer_MEA_dev_firing_rate_mean: CCTE's Neural Network Formation Assay for Mean Firing Rate, Shafer Lab (AID 2284031).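 As to AC50: curve fitted for loss of firing so AC50 reflects decreased mean firing rate.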 In a few lines: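 Steps: seed rat cortical cells (1.5 x 10^5/well) with laminin on PEI-coated MEA; dose day 0; record DIV 5/7/9/12, full media and compound exchange after DIV 5 and 9 recordings; compute well-mean firing rate AUC.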
Test [6] is described as follows: CCTE_Shafer_MEA_dev_per_burst_spike_percent: CCTE's Neural Network Formation Assay for Percent of Spikes in a Burst, Shafer Lab (AID 2284032).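 As to AC50: fitted as a decrease in burst spike percentage below DMSO baseline.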 The procedure, abridged:
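Value is trapezoidal AUC over recordings on days 5, 7, 9 and 12 of the well-mean fraction of spikes falling in single-electrode bursts; rat cortical cultures exposed continuously from plating, treatment renewed DIV 5 and 9, fitted downward against DMSO.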

The nature of test [7]: CCTE_Shafer_MEA_dev_active_electrodes_number: CCTE's Neural Network Formation Assay for Number of Active Electrodes, Shafer Lab (AID 2284040; active = hit-call score of the fitted dose curve at least 0.9, where 1 is the maximum;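 as to AC50: potency for loss of active electrodes versus DMSO so lower counts are hits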). In a few lines:
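Counts electrodes per well firing at least 5 spikes/min, recorded on days 5, 7, 9 and 12 in rat cortical cultures dosed continuously from plating (treatment refreshed DIV 5, 9). Value is the area under the curve over recordings, fitted downward relative to DMSO.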

The nature of test [8]: CCTE_Shafer_MEA_dev_burst_rate: CCTE's Neural Network Formation Assay for Burst Rate, Shafer Lab (AID 2284042).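 As to AC50: potency for loss of burst rate below DMSO control.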 In a few lines: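 Exposure ran continuously over 12 days of network development in rat cortical cultures, with compound refreshed during full media changes on DIV 5 and 9. Single-electrode bursts per recording time, well-mean over active electrodes, trapezoidal AUC across days 5–12, fitted downward relative to DMSO.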

A short description of test [9]: CCTE_Deisenroth_AIME_384WELL_CTox_Inactive: Cytotoxicity Assessment (CTOX) in CCTE's 384-well Estrogen Receptor Transactivation Assay without AIME metabolic competence (metabolism negative), Deisenroth Lab (AID 2284039; active = hit-call score of the fitted dose curve at least 0.9, where 1 is the maximum;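 also: cell viability via live-cell protease substrate cleaved to fluorescent probe; cells exposed 24 h to medium preincubated 2 h with alginate-water beads without S9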). In a few lines:
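Fluorescent protease-substrate viability readout after 24 h exposure of VM7Luc4E2 cells to conditioned medium. Chemicals (0.002–200 uM) first sat 2 h over alginate-water beads, no S9. Data fitted bidirectionally, loss of signal meaning viability loss.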

Chain of Estrogen receptor (Homo sapiens) (P03372 whole entry, looked up): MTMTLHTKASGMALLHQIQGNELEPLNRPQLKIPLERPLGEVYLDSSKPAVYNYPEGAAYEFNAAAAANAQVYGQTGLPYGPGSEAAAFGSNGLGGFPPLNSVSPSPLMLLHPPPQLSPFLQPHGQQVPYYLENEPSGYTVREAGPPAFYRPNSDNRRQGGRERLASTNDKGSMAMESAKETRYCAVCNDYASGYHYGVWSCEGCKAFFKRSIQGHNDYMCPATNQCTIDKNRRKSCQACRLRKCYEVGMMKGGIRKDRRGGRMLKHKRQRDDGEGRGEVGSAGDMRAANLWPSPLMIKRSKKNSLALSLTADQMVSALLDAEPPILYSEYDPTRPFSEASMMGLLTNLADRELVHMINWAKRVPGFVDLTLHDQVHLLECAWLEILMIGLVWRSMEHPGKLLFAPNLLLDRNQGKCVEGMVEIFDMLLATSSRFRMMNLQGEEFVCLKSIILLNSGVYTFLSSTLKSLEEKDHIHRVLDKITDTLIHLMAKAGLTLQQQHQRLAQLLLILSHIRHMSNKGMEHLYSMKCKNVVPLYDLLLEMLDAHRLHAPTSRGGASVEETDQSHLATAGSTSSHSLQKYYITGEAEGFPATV

A word on the AC50: it is the concentration giving half of the maximal activity seen. For the compound `Nc1cc2c3c(c1)C(c1ccccc1)=N[C@@H](NC(=O)c1cccnc1)C(=O)N3CC2`, the compound was called inactive in test [1], in test [2] and in test [3]. Further, the AC50 in [4] is 39.4 µM (active).

On to `O=P1(N(CCCl)CCCl)NCCCO1` (stereo not drawn), for which the outcome in test [5], in test [6], in test [7] and in test [8] was inactive.

With `CCOP(=S)(OCC)SCSCC`, the result in test [5], in test [6] and in test [8] was inactive. The AC50 in test [6] was 74.7 µM (active); in test [7], 81.3 µM (active) and 23.2 µM (active).

As to `CCCCC(CC)COC(=O)c1c(Br)c(Br)c(Br)c(Br)c1C(=O)OCC(CC)CCCC` (stereo not drawn), the compound was called inactive in test [5], in [6], in test [7] and in test [8].

For the compound `CCCCOCCOP(=O)(OCCOCCCC)OCCOCCCC`, in [4], the result was inactive.

`O=C(O)C(F)(F)C(F)(F)C(=O)O`: the compound was called inactive in test [5], in [6], in test [7] and in test [8].

On to `C=CC(=O)OCC(F)(F)C(F)F`, for which the call in [5] and in [8] was inactive. Also, the values for the concentration at half-maximal activity (AC50) in test [6] and in test [7] were 5.66 µM (active) and 4.45 µM (active), respectively.

`O=S(=O)(c1ccc(O)cc1)c1ccc(O)cc1`: the compound was called inactive in test [5], in test [6], in [7] and in [8].

`c1cc2c3c(cccc3c1)CC2`: the compound was classed as inactive in test [5], in [6], in test [7] and in test [8].

As for `OCC(F)(F)OC(F)(F)C(F)(F)OC(F)(F)C(F)(F)OC(F)(F)F`, the result in test [5], in test [6], in test [7] and in test [8] was inactive.

Consider `O=C(O)C=CC(F)(C(F)(F)F)C(F)(F)F`, for which the compound was classed as inactive in test [5], in [6] and in test [8].

Turning to `O=P(Oc1ccccc1)(Oc1ccccc1)Oc1ccccc1`, the result in [5], in test [6], in test [7] and in [8] was inactive.

With `O=C(O)C(F)(F)OC(F)(F)C(F)(F)OC(F)(F)F`, the outcome in test [5], in test [6], in test [7] and in test [8] was inactive.

As for `CC(O)C(F)(F)C(F)(F)F` (stereo not drawn), the compound was called inactive in test [5], in test [6], in test [7] and in [8].

`Cc1cccc(N)c1`: the outcome in test [1], in [3], in [9] and in test [4] was inactive.

For the compound `COC(N)=O`, the outcome in [1], in test [3] and in [4] was inactive.

In the case of `CCCN(CCC)c1c([N+](=O)[O-])cc(C(C)C)cc1[N+](=O)[O-]`, the half-maximal activity concentration (AC50) in [1] was 13.3 µM (active). Besides, the result in test [3], in test [9] and in [4] was inactive.

Take `O=C(O)C(F)(F)OC(F)(F)C(F)(F)OC(F)(F)C(=O)O`: the compound was called inactive in test [5], in test [6], in test [7] and in [8].

In the case of `CC(C)(C)OOC(C)(C)C`, the compound was classed as inactive in [1], in test [2], in test [3] and in test [4].

With `c1nc[nH]n1`, the compound was classed as inactive in test [1], in test [3], in [9] and in test [4].

On to `CCCCOCC1CO1` (stereo not drawn), for which the AC50 in [1] was 77.3 µM (active); in test [3] it was 19.9 µM (active); in test [4], 8.76 µM (active). Besides, the result in test [2] was inactive.

With `CO/N=C(/C(=O)OC)c1ccccc1COc1ccccc1C`, the half-maximal activity concentration (AC50) in [5] was 1 µM (active); in test [6], 0.639 µM (active); in test [7], 0.857 µM (active); in test [8] it was 0.403 µM (active).

For the compound `O=C(O)CF`, the call in test [1], in [3], in [9] and in test [4] was inactive.

In the case of `CCOS(=O)(=O)OCC`, the outcome in test [1], in test [3], in test [9] and in [4] was inactive.

Take `O=C(O)C(F)(OC(F)(F)C(F)(F)C(F)(F)F)C(F)(F)F` (stereo not drawn): the outcome in [5], in test [6], in test [7] and in test [8] was inactive. Further, the AC50 in test [8] is 11.7 µM (active).

`OCC(F)(F)OC(F)(F)C(F)(F)OC(F)(F)CO`: the outcome in [5], in [6], in [7] and in [8] was inactive.

Consider `O=c1ssc(Cl)c1Cl`, for which the compound was classed as inactive in [1], in test [3] and in test [4].

For the compound `OCC(F)(F)OC(F)(F)C(F)(F)OC(F)(F)C(F)(F)OC(F)(F)CO`, the result in test [5], in test [6], in [7] and in test [8] was inactive.
